RAD52 inh: RAD52 DNA annealing inhibitors, primary screen, biochemical, FRET, single point, set 2. DNA repair protein RAD52 homolog (Homo sapiens), P43351. recombinant RAD52 DNA annealing, FRET fluorescence. inhibition, % at 18.7 µM. hit rate 0.46% among 360,000. AID 651710, 2012;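 active = every replicate showing at least 50% inhibition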
Target sequence (P43351 whole entry, looked up): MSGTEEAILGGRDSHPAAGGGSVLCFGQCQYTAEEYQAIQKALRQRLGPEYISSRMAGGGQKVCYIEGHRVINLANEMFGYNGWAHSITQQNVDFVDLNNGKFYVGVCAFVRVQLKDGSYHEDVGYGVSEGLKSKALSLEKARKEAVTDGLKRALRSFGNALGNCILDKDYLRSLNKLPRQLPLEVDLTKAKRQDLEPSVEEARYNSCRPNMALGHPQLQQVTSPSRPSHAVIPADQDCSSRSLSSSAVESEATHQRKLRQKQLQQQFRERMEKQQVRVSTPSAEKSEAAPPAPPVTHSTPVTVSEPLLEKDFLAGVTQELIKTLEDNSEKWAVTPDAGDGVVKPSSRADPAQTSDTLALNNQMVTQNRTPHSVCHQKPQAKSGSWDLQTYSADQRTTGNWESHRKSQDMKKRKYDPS
ERAP1 inh: human ERAP1 aminopeptidase inhibitors, primary screen, biochemical, single point, plate reader. recombinant ERAP1, Leu-AMC fluorescence, 60 min. inhibition, % at 10.7 µM. Endoplasmic reticulum aminopeptidase 1 (Homo sapiens), Q9NZ08. hit rate 0.15% among 340,000;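 active = mean replicate inhibition of at least 30%, or all replicates individually reaching that 30% level; inactive = mean below 30% and not every replicate reaching it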;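 also: 0% = neutral control wells and 100% = L-leucinethiol positive control wells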
DENV2 CPE: inhibitors of DENV2 cytopathic effect, primary screen, cell-based, plate reader, single concentration; CPE inhibition, % at 9.99 µM; DENV2-infected cells, cytopathic effect rescue; hit rate 1.7% among 350,000; in the data active = CPE inhibition above about 20%, passing the limit was not always enough; tested in BHK-21 cells;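 also: 0% = median of neutral control wells and 100% = median of positive control wells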
MLL AF4-AF9 inh: inhibitors of AF4 peptide binding to AF9, primary screen, biochemical, AlphaScreen, biotin-AF4 peptide, FLAG-AF9, single point; Protein AF-9 (Homo sapiens), P42568; inhibition, % at 10 µM; hit rate 0.47% among 350,000;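 active = every replicate reaching a set inhibition limit, whatever the replicate mean, cut at about 25% in these data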;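 also: 0% = plate neutral control median and 100% = total signal loss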
FGF22 binding: binders of human FGF22 protein, primary screen, FGF22 synaptogenesis inhibitor project, biophysical, thermal shift, single point. Fibroblast growth factor 22 (Homo sapiens), Q9HCT0. recombinant FGF22 thermal shift, SYPRO orange fluorescence; percent of sucrose octasulfate shift, DMSO zero. activity (Tm shift, normalised), % at 9.99 µM. hit rate 1.5% among 340,000;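 active = mean Tm shift, scaled 0 neutral to 100 positive control, at about 1.3% or above, every replicate too, limit read from the data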
Target sequence (Q9HCT0 whole entry, looked up): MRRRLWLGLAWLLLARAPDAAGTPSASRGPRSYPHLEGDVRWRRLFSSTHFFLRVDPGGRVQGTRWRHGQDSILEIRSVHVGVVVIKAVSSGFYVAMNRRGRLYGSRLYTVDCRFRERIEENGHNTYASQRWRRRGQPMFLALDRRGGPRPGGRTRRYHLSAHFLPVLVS
* marks the source's active call; other numbers are inactive results. A selection: hits, their analogues and other compounds. The true share with any hit is near 4%.

Cc1ccc(S(=O)(=O)N(C)C[C@@H]2Oc3ncc(/C=C/c4ccccc4)cc3C(=O)N([C@H](C)CO)C[C@@H]2C)cc1 was read as RAD52 inh 14.8, ERAP1 inh 1.0, DENV2 CPE 23.5*, MLL AF4-AF9 inh 0.4 and FGF22 binding -0.4.
For C[C@@H]1CN([C@H](C)CO)C(=O)c2cc(C#CCN(C)C)cnc2O[C@H]1CN(C)C(=O)c1cnccn1 the results were RAD52 inh -16.6, ERAP1 inh 0.7, DENV2 CPE 2.1, MLL AF4-AF9 inh -4.6 and FGF22 binding 0.0.
For COc1cccc(C#Cc2cnc3c(c2)C(=O)N([C@H](C)CO)C[C@H](C)[C@@H](CN(C)C(=O)C2CCC2)O3)c1 the results were RAD52 inh 3.7, ERAP1 inh -2.1, DENV2 CPE -3.0, MLL AF4-AF9 inh 2.2 and FGF22 binding 0.0.
For O=C(CCc1ccccc1)NNC(=O)Nc1ccccc1 the results were RAD52 inh -3.3, ERAP1 inh 5.0, DENV2 CPE -1.9, MLL AF4-AF9 inh -3.3 and FGF22 binding 43.0*.
For CCCCNC(=O)/C(C#N)=C/c1ccc2c(c1)OCCO2 the results were RAD52 inh -11.3, ERAP1 inh 11.6, DENV2 CPE 4.9, MLL AF4-AF9 inh -4.2 and FGF22 binding 0.0.
For CCCCCC(=O)NC1CCCCN(C)C1=O (stereo not given) the results were RAD52 inh 10.1, ERAP1 inh 1.0, DENV2 CPE 75.5* and FGF22 binding 0.0.
Screening C[C@H](CO)N1C[C@H](C)[C@@H](CN(C)Cc2ccc(C(=O)Nc3ccccc3N)cc2)Oc2ccc(NC(=O)c3ccncc3)cc2C1=O returned RAD52 inh -13.7, ERAP1 inh 3.9, DENV2 CPE -15.2, MLL AF4-AF9 inh -2.7 and FGF22 binding 0.1.
`Cc1ccc(NC(=S)N(Cc2ccc(Br)cc2)Cc2ccc(C(=O)O)cc2)cc1C` gave RAD52 inh -8.5, ERAP1 inh 7.1, DENV2 CPE 2.3, MLL AF4-AF9 inh -9.6 and FGF22 binding 43.0*.
CCCN1CCC(NC(=O)CC2C(=O)NCCN2Cc2cccc(OC)c2)CC1 (stereo not given) was read as RAD52 inh -16.3, ERAP1 inh -1.0, DENV2 CPE 85.3*, MLL AF4-AF9 inh 1.2 and FGF22 binding -0.3.
`CCCC#Cc1ccc([C@@H]2[C@@H](CO)N3C(=O)CN(C(=O)NCCC)C[C@H]23)cc1` gave RAD52 inh -20.1, ERAP1 inh 1.3, DENV2 CPE inconclusive and MLL AF4-AF9 inh 0.9.
`CC(C)NC(=O)N(C)C[C@@H]1Oc2ncc(C#Cc3ccc(F)cc3)cc2C(=O)N([C@@H](C)CO)C[C@H]1C` gave RAD52 inh 5.2, ERAP1 inh -0.8, DENV2 CPE 24.9*, MLL AF4-AF9 inh -0.4 and FGF22 binding -0.5.
Screening O=C(CCN1CCCCC1)N[C@@H]1CC[C@H](CCn2cc(-c3ccc(F)cc3)nn2)O[C@H]1CO returned RAD52 inh -4.2, ERAP1 inh -1.7, DENV2 CPE -2.7, MLL AF4-AF9 inh 2.9 and FGF22 binding 0.1.
For N#C[C@@H]1[C@@H](c2ccc(-c3cncnc3)cc2)[C@H](CO)N1C(=O)C1CCCC1 the results were RAD52 inh -11.9, ERAP1 inh 1.3, DENV2 CPE 23.1*, MLL AF4-AF9 inh -2.4 and FGF22 binding 0.0.
`CC(C)N(Cc1cn(C)nc1-c1cccc(Cl)c1)Cc1nccn1C` gave RAD52 inh 5.0, ERAP1 inh -2.3, DENV2 CPE 2.2, MLL AF4-AF9 inh -6.5 and FGF22 binding 43.3*.
`COc1ccc(CNC(=O)C[C@@H]2C[C@H]3c4cc(NC(=O)CN(C)C)ccc4O[C@H]3[C@@H](CO)O2)cc1` gave RAD52 inh 8.4, ERAP1 inh -0.9, DENV2 CPE 2.4, MLL AF4-AF9 inh 0.3 and FGF22 binding 0.3.
For CC=Cc1ccc2n(c1=O)C[C@H]1[C@H](CO)[C@@H](C(=O)NCc3ccccc3)N(CC)[C@@H]21 (mixture of isomers) the results were RAD52 inh -13.3, ERAP1 inh -0.7, DENV2 CPE 13.7 and MLL AF4-AF9 inh -0.9.
`CCCNC(=O)[C@@H]1[C@@H](CO)[C@@H]2Cn3c(ccc(C4=CCCC4)c3=O)[C@@H]2N1C(=O)c1cnccn1` gave RAD52 inh -21.3, ERAP1 inh 0.9, DENV2 CPE -7.5, MLL AF4-AF9 inh -2.0 and FGF22 binding 0.4.
`COc1cc(OC)cc(C(=O)NCC(=O)OCC(=O)/C=C2/N(C)c3ccccc3C2(C)C)c1` gave RAD52 inh -157.5, ERAP1 inh 5.8, DENV2 CPE 3.1, MLL AF4-AF9 inh 3.0 and FGF22 binding 42.6.
`Cc1ccc(NS(=O)(=O)c2ccc(C(=O)NCCCN3CCCC3=O)cc2)cc1` gave RAD52 inh -7.2, ERAP1 inh 2.5, DENV2 CPE 102.7*, MLL AF4-AF9 inh 7.9 and FGF22 binding -0.2.
Screening COCCOC(=O)N1C(=O)[C@@]2(c3ccccc31)[C@H](c1ccccc1OCCO)N1[C@H](c3ccccc3)[C@H](c3ccccc3)OC(=O)[C@H]1[C@@H]2C(=O)N1CCN(c2ncccn2)CC1 returned RAD52 inh 0.9, ERAP1 inh -3.2, DENV2 CPE 4.9, MLL AF4-AF9 inh -0.1 and FGF22 binding -0.3.
For COc1ccc(NC(=O)c2cc(C3CCCCN3C(=O)c3cc(C(C)(C)C)nn3C)on2)c(C)c1 (stereo not given) the results were RAD52 inh -6.5, ERAP1 inh -0.8, DENV2 CPE 48.0*, MLL AF4-AF9 inh -4.9 and FGF22 binding 0.1.
`CC(C)NC(=O)N(C)C[C@H]1Oc2ccc(NC(=O)CCCCCC(=O)Nc3ccccc3N)cc2C(=O)N([C@H](C)CO)C[C@H]1C` gave RAD52 inh -4.4, ERAP1 inh -3.3, DENV2 CPE -4.4, MLL AF4-AF9 inh -3.2 and FGF22 binding -0.2.
For CCN(CC(=O)Nc1ccc(NC(C)=O)cc1)C(=O)C(c1ccccc1)c1ccccc1 the results were RAD52 inh -30.1, ERAP1 inh -3.0, DENV2 CPE 7.7, MLL AF4-AF9 inh 0.6 and FGF22 binding 43.5*.
For O=C(NCCN1CCOCC1)c1ccc(CSc2nc3ccncc3n2Cc2ccc(F)cc2)cc1 the results were RAD52 inh -3.0, ERAP1 inh -6.7, DENV2 CPE -13.5, MLL AF4-AF9 inh 1.0 and FGF22 binding 44.0*.
COc1ccc(NC(=S)Nc2cc(C(F)(F)F)ccc2F)cc1 was read as RAD52 inh 2.2, ERAP1 inh -0.8, DENV2 CPE 2.7, MLL AF4-AF9 inh -9.5 and FGF22 binding 44.1*.
CCCC(=O)N1CC2(CCN(C(=O)Nc3cccc(F)c3)CC2)c2c(n(C)c3cc(OC)ccc23)[C@H]1CO was read as DENV2 CPE 5.6, MLL AF4-AF9 inh 1.7 and FGF22 binding 0.0.
O=C1CNC(=O)/C(=C/c2cccs2)N1 was read as RAD52 inh -21.8, ERAP1 inh -0.1, DENV2 CPE -3.0, MLL AF4-AF9 inh -0.7 and FGF22 binding 43.4*.

Screens (PubChem BioAssay)
